Experimental findings from the supplement of paper PMC10042075 are described below.

Each structure is given as a SMILES string. Where a name gives a salt, the structure may show the parent alone.

For this assay, the system named is LASCPC-01. As to the kind of experiment: cell viability relative to DMSO control (fraction); higher = less growth inhibition (more viable cells). Conditions: 2 µM; 72 h. As to the method:
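High-throughput single-dose screen in the LASCPC-01 NEPC cell line in 384-well plates. Cells were treated with each compound at 2 µM for 72 h, and viability was read by CellTiter-Glo luminescence. Values are normalised to the DMSO control (compound/DMSO) from three replicates; only the 5-HT-related subset of the 7315-compound library is given.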
In turn, `COc1ccc2[nH]cc(CCN)c2c1` [O-Methylserotonin hydrochloride] came in with a cell viability of 0.981.
